Source: PubChem BioAssay (National Center for Advancing Translational Sciences (NCATS))
Sampled rows, rich in hits. Any-hit rate of the full collection: about 19%.
TDP1 cell CPT – growth inhibition of DT40 Tdp1-/-;hTDP1 cells with camptothecin (screen for TDP1 inhibitors); 420,000 tested, 12% active; AID 686979; chicken DT40 Tdp1-/-;hTDP1 cells + 20 nM CPT, ATP luminescence, 48 h; Potency, µM (titrated, usually from 46.2 µM), for inactives: at the top dose activity change, negative = growth inhibition, usual class: inhibitors; further: potency means the concentration at half of the fitted maximal effect; nearly all actives have a fitted effect of over 55% in size
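Chicken DT40 Tdp1-/- cells stably complemented with human TDP1 were seeded at 400 cells/well in medium containing 20 nM camptothecin, exposed to pin-transferred compounds, and grown at 37 °C for at least 48 hr. Viability was read as ATP luminescence.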
TDP1 inh – blocks human tyrosyl-DNA phosphodiesterase 1. 350,000 tested, 0.28% active. Potency, µM (highest dose often 130 µM), for the others: top-dose activity change, negative = inhibition, hits mostly inhibitors. Q9NUW8. recombinant TDP1, AlphaScreen DNA substrate cleavage; further: potency means the concentration at half of the fitted maximal effect; nearly all actives have a fitted effect of over 40% in size
Target sequence (Q9NUW8 whole entry, looked up): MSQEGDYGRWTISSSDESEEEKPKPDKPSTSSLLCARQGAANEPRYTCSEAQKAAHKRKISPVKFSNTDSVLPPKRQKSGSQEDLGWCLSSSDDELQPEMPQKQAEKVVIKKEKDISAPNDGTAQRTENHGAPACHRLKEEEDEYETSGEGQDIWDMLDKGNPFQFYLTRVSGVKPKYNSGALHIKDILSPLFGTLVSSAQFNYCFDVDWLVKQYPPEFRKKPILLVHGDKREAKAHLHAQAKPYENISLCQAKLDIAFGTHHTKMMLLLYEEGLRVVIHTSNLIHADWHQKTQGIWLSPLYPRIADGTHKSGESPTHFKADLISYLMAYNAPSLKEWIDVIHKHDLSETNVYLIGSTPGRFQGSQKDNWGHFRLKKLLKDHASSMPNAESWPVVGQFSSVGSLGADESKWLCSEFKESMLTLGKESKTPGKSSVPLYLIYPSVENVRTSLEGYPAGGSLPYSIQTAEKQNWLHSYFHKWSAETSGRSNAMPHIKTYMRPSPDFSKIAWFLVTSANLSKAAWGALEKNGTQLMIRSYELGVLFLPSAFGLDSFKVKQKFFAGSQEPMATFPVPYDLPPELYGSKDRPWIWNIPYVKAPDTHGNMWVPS
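Compounds were preincubated with Tdp1 (1 nM final) for 15 min at room temperature before substrate (15 nM final) started a 5 min reaction; beads (10 ug/ml final) were then added for 10 min before AlphaScreen detection.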
Giardia kill – kills Giardia lamblia. 340,000 tested, 0.15% active. AID 540267. Giardia lamblia trophozoite viability. activity change, % at 7.66 µM, hits read low; in the data active means activity change below about -80%; inconclusive means between about -30% and that limit;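 further: parasites exposed to compound for two days anaerobically before the ATP read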
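Giardia lamblia trophozoites (100 cells/well) were incubated with compounds for 48 h at 37 deg C under anaerobic conditions. Viability was read as ATP content by one-step luminescence after 15-30 min at room temperature.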
IL-1B inflam inh – inhibitors of inflammasome signaling (IL-1 beta secretion); THP-1 LPS/ATP IL-1B secretion, AlphaLISA, 16 h; hits give low values; activity change, % at 57.5 µM; 360,000 tested, 4.7% active; AID 743279; in the data active means activity change below about -50%; inconclusive means mostly about -30% to -49%
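THP-1 cells pretreated 1 hr with compounds (up to 57.5 uM final), then stimulated with LPS (250 ng/mL final) plus ATP (1.25 mM final); secreted IL-1B measured by AlphaLISA after 16 hr, decreased signal indicating inhibition.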
TDP1 cell noCPT – qHTS for Inhibitors of human tyrosyl-DNA phosphodiesterase 1 (TDP1): qHTS in cells in absence of CPT; Potency, µM (series often up to 46.2 µM), inactives show at the highest dose activity change, negative = growth inhibition, actives largely listed as inhibitors; AID 686978, 2013; DT40 Tdp1-/- hTDP1 cells, no CPT, ATP luminescence, 48 h; 420,000 tested, 15% active; further: potency means the concentration at half of the fitted maximal effect; nearly all actives have a fitted effect of over 55% in size
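Luminescent ATP content (CellTiter-Glo) served as the growth readout. Knockout chicken DT40 cells expressing human TDP1 were exposed to compounds without camptothecin for a minimum 48 hr at 37 °C.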
ELG1 DNA repair – inhibitors of ELG1-dependent DNA repair in HEK293T cells; HEK293T ELG1-luciferase reporter, luminescence, 16 h; DNA damage induced by 5-fluorouridine; Potency, µM (highest dose often 46.1 µM), without a hit: at the highest dose activity change, negative = inhibition, most hits filed as inhibitors; 330,000 tested, 2.3% active; further: potency means the concentration at half of the fitted maximal effect; nearly all actives have a fitted effect of over 55% in size
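Luminescence from the luciferase reporter, measured 30 min after ONE-Glo reagent at room temperature, was the read-out. Beforehand, 2,000 cells per well were exposed for 16 hr at 37 °C to 5-fluorouridine together with compound or vehicle.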
An asterisk follows results filed as active; i = inactive; ? = inconclusive; nt = not tested or not shown; [ ] = dose if it differs, or a comment. Unless noted, the call rests on the fitted dose curve; in most records, active means well fitted curve in the direction sought with a large enough effect; inconclusive means small, poorly fitted or top-dose-only effect, or another doubt; inactive means no such curve, though single readings can be large; an effect the other way counts as inactive or inconclusive. On the % scale 0 is the no-effect control and ±100 the full control effect.

SMILES | TDP1 cell CPT | TDP1 inh | Giardia kill | IL-1B inflam inh | TDP1 cell noCPT | ELG1 DNA repair
COc1cc(-c2cc(N)n(S(=O)(=O)c3ccc(F)cc3)n2)cc(OC)c1OC | 16.4µM* | 5.2% | -18.8 | 0.2 | 18.4µM* | -22.7%
C=CC(COCc1ccccc1)N([C@@H](Cc1ccccc1)C(=O)OC)S(=O)(=O)c1ccccc1Br (some centres not stated) | ? | -1.1% | 7.0 | 11.9 | 23.1µM* | 10.0%
CS(=O)(=O)N(Cc1ccccc1)c1ccccc1C(=O)O | 6.2% | 0.0% | 1.6 | 2.6 | 2.3% | 1.0%
CCOC(=O)c1nnn(CC(=O)Nc2cc(F)ccc2F)c1C(=O)OCC | -11.4% | 6.6% | ? | -73.2* | -15.8% | 3.8%
CC(=O)Nc1ccc(C(=O)OCC(=O)Nc2c(F)cccc2F)cc1 | -10.0% | 0.0% | 19.8 | -14.1 | 12.8% | 2.7%
Cc1ccc(N2CCN(C(=O)C(=O)c3cccc([N+](=O)[O-])c3)CC2)cc1 | ? | nt | nt | -2.7 | ? | nt
CCNc1nc(NC(C)C)nc(SCCOc2ccc(C)cc2)n1 | 16.4µM* | -4.0% | 0.0 | -22.2 | 23.1µM* | 10.9%
COc1ccc(/C=C/C(=O)/C=C/c2ccc(OC)cc2OC)c(OC)c1 | ? | -1.9% | nt | nt | ? | nt
Cc1cc(C(=O)N2CCCC(C(=O)c3ccc(Cl)cc3C)C2)no1 (configuration not stated) | 18.4µM* | 2.5% | -3.4 | i | 23.1µM* | ?
Cc1cccc(-c2ccc3c(c2)C2CC3CCN2C(=O)OCc2ccccc2)c1 (configuration not stated) | ? | nt | 1.3 | 3.0 | ? | nt
COc1ccc(Cn2ccc3nc(C)c(C(=O)Nc4ccc(OC)c(OC)c4)cc3c2=O)cc1 | -3.2% | -0.9% | nt | nt | 2.4% | nt
COc1ccc(C(=O)NC(=S)N(Cc2ccccc2)Cc2ccccc2)cc1 | 16.4µM* | 10.3% | -0.7 | -1.1 | 9.2µM* | ?
Cc1[nH][nH]c(=O)c1C(c1ccc(-c2ccc(Cl)c(Cl)c2)o1)c1c(C)[nH][nH]c1=O | 3.26µM* | 12.7% | -5.7 | -22.1 | 2.59µM* | -2.7%
Oc1c(Cl)cc(Cl)cc1/C=N/Nc1ncc(Br)cn1 | 1.16µM* | -1.2% | -9.5 | 9.5 | 1.3µM* | ?
Cn1c(SCC(=O)Nc2ccccc2)nc2ccccc2c1=O | 2.91µM* | nt | 0.2 | ? | ? | ?
COC(=O)C[C@@H]1CC[C@H](NS(=O)(=O)c2ccccc2F)[C@@H](CO)O1 | 5.3% | nt | nt | 1.1 | 14.5% | nt
Cc1cccc(C)c1NC(=O)CN(C1CCCCC1)S(C)(=O)=O | -6.7% | 2.4% | -2.2 | -0.1 | -13.8% | -4.4%
O=C(C1CCC(CNS(=O)(=O)c2cccs2)CC1)N1CCN(c2ccc(Cl)cc2)CC1 (configuration not stated) | 6.51µM* | 2.6% | 12.7 | -15.4 | 4.11µM* | ?
CCc1ccc(CNC(=O)C2CCN(S(=O)(=O)N3CCC(C)CC3)CC2)cc1 | ? | 3.4% | -5.4 | -1.8 | 25.9µM* | -0.6%
CN(Cc1ccc(Cl)cc1)C(=O)CNC(=O)C12CC3CC(CC(C3)C1)C2 | 18.4µM* | 0.6% | 19.4 | -6.6 | ? | ?
O=C(Nc1ccc(OC(F)(F)F)cc1)C1CCCN(S(=O)(=O)c2cnc[nH]2)C1 (configuration not stated) | -10.7% | 0.8% | 10.0 | 51.2 | ? | 2.8%
Cc1ccc(S(=O)(=O)NC(=O)C2(C)CCN2C(=O)Cc2ccc(C(C)(C)C)cc2)cc1 (configuration not stated) | -7.2% | nt | nt | 0.0 | -10.9% | nt
CC(C)NC(=O)c1ccc2c(=O)n(CC3CCCO3)c(=S)[nH]c2c1 (configuration not stated) | 2.7% | 5.3% | -1.3 | 15.5 | -24.9% | -10.9%
COc1ccc2cc(-c3[nH]ncc3CN3CCCN(c4ccccc4)CC3)ccc2c1 | 23.1µM* | 8.1% | 3.2 | ? | ? | 11.1%
CCOC(=O)[C@]12CCC=C1N(Cc1ccccc1)C(=O)[C@H](CC(=O)N1CCCCC1)C2 | 20.6µM* | nt | nt | 7.1 | ? | nt
SMILES | TDP1 cell CPT | TDP1 inh | Giardia kill | IL-1B inflam inh | TDP1 cell noCPT | ELG1 DNA repair
Cc1ccc(C)c(N2CCN(C(=O)C3CCC(CNS(=O)(=O)c4ccc(Br)s4)CC3)CC2)c1 (configuration not stated) | 5.8µM* | -2.1%[12.3 µM] | nt | nt | 5.8µM* | nt
CN1C(=O)CC(C)(c2ccccc2)C1=O (configuration not stated) | -0.8% | nt | nt | nt | -5.6% | nt
CCC(CC)C(=O)NC1CC(=O)N(c2ccc3c(c2)OCCO3)C1 (configuration not stated) | -12.9% | 2.6% | nt | nt | -11.9% | nt
O=C(Nc1cccc(NC(=O)c2ccco2)c1)c1ccccc1 | -19.6% | nt | -26.8 | -11.8 | -16.1% | 0.1%
Cc1ccc(NC(=O)CSc2ncnc3c2sc2ccccc23)cc1C | -11.6% | 2.6% | nt | nt | -0.4% | nt
Nc1ccc(Nc2ccncc2)cc1 | 5.0% | nt | nt | -10.9 | -2.5% | nt
COC(=O)[C@@]12CCCCN1[C@H](c1ccc(-c3ccc4c(c3)OCO4)c(OC)c1)[C@@H]1C(=O)N(C)C(=O)[C@@H]12 | ? | 2.7% | -2.8 | 3.5 | ? | -14.8%
Cc1cccc([N+](=O)[O-])c1NC(=O)CN(Cc1ccccc1)Cc1ccccc1 | 25.9µM* | 9.5% | 1.1 | ? | 20.6µM* | -16.6%
S=C(NN=C(C1CC1)C1CC1)Nc1ccccc1 | 20.6µM* | 5.0% | -2.2 | 4.2 | ? | ?
CO[C@@H]1COC(=O)CC=C[C@@H](C)[C@@H]2C=C[C@@H](O)[C@@H](COC(=O)C/C=C\[C@H]1C)O2 | nt | 6.9%[21 µM] | nt | nt | nt | nt
O=C(N/N=C\c1cccc(Cl)c1)c1n[nH]c2c1CCCC2 | 4.0% | 2.8% | -1.6 | ? | -26.9% | ?
CC[n+]1ccccc1/C=C/c1ccc(N(C)C)cc1 | 1.03µM* | 6.1% | 7.8 | -57.2* | 0.461µM* | ?
O=C(Nc1ccc(OC(=O)c2ccco2)cc1)c1ccco1 | 1.8% | 2.4% | 5.5 | -16.8 | -18.0% | 21.6%
CCOc1ccc(N(C)S(=O)(=O)c2cc(-c3cc(C)no3)ccc2CC)cc1 | ? | 1.2% | -5.4 | 0.0 | 18.4µM* | ?
CCc1cccc2cc3c(N)c(C(=O)Nc4ccc(S(=O)(=O)N5CCCC5)cc4)sc3nc12 | ? | -2.3% | 6.6 | -14.8 | 8.2µM* | ?
O=C(Nc1nccs1)C1CC(=O)N(c2ccc(Cl)cc2)C1 (configuration not stated) | -10.5% | 2.7% | -6.7 | 20.1 | -12.3% | -7.6%
COc1ccc(CCN2C(=O)N(c3ccc(OC)cc3)C(=O)C2CC(=O)Nc2ccccc2)cc1 (configuration not stated) | -0.4% | 0.0% | -8.9 | -9.7 | ? | ?
